High-throughput results deposited in PubChem BioAssay by National Center for Advancing Translational Sciences (NCATS).
L3MBTL1 inh: qHTS Assay for the Inhibitors of L3MBTL1; AlphaScreen L3MBTL1–H3K9me1 peptide binding; actives 0.66% (n = 230,000); Lethal(3)malignant brain tumor-like protein 1 (Homo sapiens), Q9Y468; Potency, µM (highest dose often 57.1 µM), without a hit: top-dose activity, negative = inhibition, actives largely listed as inhibitors; AID 485360, 2010; note: potency is the fitted concentration of half-maximal effect; % is set by controls: 0 for no effect and ±100 for the full control effect; nearly all actives have a fitted effect of over 60% in size
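L3MBTL1 50 nM + b-AHA-H3(1-15)K9me1 75 nM, 30 min RT; compound added, 30 min RT; streptavidin donor/Ni-chelate acceptor beads 10 ug/mL each final, 30 min RT dark; AlphaScreen read.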
PI5P4Ka inh: qHTS for Inhibitors of phosphatidylinositol 5-phosphate 4-kinase (PI5P4K) | Phosphatidylinositol 5-phosphate 4-kinase type-2 alpha (Homo sapiens), P48426 | PI5P4Kalpha enzyme, ADP-Glo luminescence, 60 min; hits give low values | max response, % | actives 1.2% (n = 330,000) | AID 652105, 2013; active = max response of -50% or lower; inconclusive = between -30% and -50%; inactive = -30% or higher; note: value at the top dose of about 77 µM; % is set by controls: 0 for no effect and ±100 for the full control effect
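ADP-Glo luminescence end-point read after a 60 min room-temperature kinase reaction of PI5P4Kalpha plus substrate, initiated with ATP at 5 microM final. Buffer: 0.038 M HEPES pH 7.4, EGTA, 0.1% CHAPS, 5% DMSO.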
JMJD2A Tudor: qHTS Assay for Inhibitors of JMJD2A-Tudor Domain | actives 4.4% (n = 390,000) | AID 504339, 2011 | AlphaScreen JMJD2A-Tudor / H3K4me3 peptide binding | Potency, µM (top dose mostly 114 µM), without a hit: at the top dose activity change, negative = inhibition, actives largely listed as inhibitors | Lysine-specific demethylase 4A (Homo sapiens), O75164; note: potency is the fitted concentration of half-maximal effect; % is set by controls: 0 for no effect and ±100 for the full control effect; nearly all actives have a fitted effect of over 50% in size
Target sequence (O75164 whole entry, looked up, the tested form may be a part): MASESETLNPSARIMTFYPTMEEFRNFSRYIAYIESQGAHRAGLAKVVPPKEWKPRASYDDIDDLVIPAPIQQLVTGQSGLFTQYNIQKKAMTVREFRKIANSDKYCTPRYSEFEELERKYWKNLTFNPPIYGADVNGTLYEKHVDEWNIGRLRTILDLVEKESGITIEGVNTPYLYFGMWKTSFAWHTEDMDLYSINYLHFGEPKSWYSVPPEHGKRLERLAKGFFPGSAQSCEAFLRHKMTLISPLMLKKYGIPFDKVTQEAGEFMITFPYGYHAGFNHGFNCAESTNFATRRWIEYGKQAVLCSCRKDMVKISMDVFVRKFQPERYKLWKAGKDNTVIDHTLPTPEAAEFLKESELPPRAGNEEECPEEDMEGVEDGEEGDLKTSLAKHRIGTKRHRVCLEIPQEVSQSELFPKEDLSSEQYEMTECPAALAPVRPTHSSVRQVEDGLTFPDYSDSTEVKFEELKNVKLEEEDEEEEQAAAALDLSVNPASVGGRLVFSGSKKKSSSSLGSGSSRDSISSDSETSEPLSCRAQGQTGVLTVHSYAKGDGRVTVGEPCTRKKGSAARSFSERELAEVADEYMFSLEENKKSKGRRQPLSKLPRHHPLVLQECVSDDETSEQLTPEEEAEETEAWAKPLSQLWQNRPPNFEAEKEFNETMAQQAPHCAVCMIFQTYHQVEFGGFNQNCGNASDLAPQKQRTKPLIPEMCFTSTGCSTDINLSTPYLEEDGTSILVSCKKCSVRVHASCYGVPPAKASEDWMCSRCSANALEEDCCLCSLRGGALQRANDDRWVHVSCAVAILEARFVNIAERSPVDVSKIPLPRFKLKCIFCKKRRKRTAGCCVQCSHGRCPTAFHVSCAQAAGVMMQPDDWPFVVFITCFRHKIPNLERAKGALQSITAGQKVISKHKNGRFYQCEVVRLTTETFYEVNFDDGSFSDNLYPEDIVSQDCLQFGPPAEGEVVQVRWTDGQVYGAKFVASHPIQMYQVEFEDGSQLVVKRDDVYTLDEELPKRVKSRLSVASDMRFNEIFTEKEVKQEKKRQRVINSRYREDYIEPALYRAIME
HP1b binding inh: HTS for Inhibitors of HP1-beta Chromodomain Interactions with Methylated Histone Tails. Chromobox protein homolog 1 (Homo sapiens), P83916. AlphaScreen HP1-beta / biotin-H3K9me3 peptide binding. Potency, µM (series often up to 114 µM), for inactives: at the top dose activity change, negative = inhibition, hits mostly inhibitors. actives 0.56% (n = 390,000); note: potency is the fitted concentration of half-maximal effect; nearly all actives have a fitted effect of over 70% in size
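Compound inhibition of the preformed complex between 50 nM HP1-beta and 50 nM biotinylated H3K9me3 peptide was read by AlphaScreen. Buffer was PBS pH 7.4 with 0.01% Tween-20. Incubations ran 30 min at room temperature, with 10 ug/mL donor/acceptor beads.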
BAZ2B block: qHTS Assay for Inhibitors of BAZ2B | actives 4.4% (n = 360,000) | AlphaScreen BAZ2B-H3K14Ac peptide displacement | AID 504333, 2011 | Potency, µM (doses to about 114 µM), for inactives: at the highest dose activity change, negative = inhibition, hits mostly inhibitors | Bromodomain adjacent to zinc finger domain protein 2B (Homo sapiens), Q9UIF8; note: potency is the fitted concentration of half-maximal effect; % is set by controls: 0 for no effect and ±100 for the full control effect; nearly all actives have a fitted effect of over 60% in size
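In this displacement format the biotinylated H3(5-23) peptide acetylated at Lys14 serves as ligand at 50 nM, with BAZ2B at 50 nM in PBS pH 7.4 containing 0.01% Tween-20. Donor and acceptor beads are 10 ug/mL final.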
G9a inh-1: qHTS Assay for Inhibitors of Histone Lysine Methyltransferase G9a | Potency, µM (top dose mostly 102 µM), inactives show at the top dose activity, negative = inhibition, most hits filed as inhibitors | AID 504332, 2011 | actives 8.8% (n = 350,000) | Histone-lysine N-methyltransferase EHMT2 (Homo sapiens), Q96KQ7 | G9a H3K9 monomethylation, AlphaScreen, 2 h; note: potency is the fitted concentration of half-maximal effect; % is set by controls: 0 for no effect and ±100 for the full control effect; nearly all actives have a fitted effect of over 75% in size
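Enzyme 20 nM + cpd, 15 min RT; add b-H3K9 pep 500 nM / SAM 20 uM; 2 h RT; anti-H3K9me1 Ab 0.5 ug/mL + SA donor / anti-rabbit acceptor beads 20 ug/mL each, 10 min; AlphaScreen read.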
G9a inh-2: qHTS Assay for Inhibitors of Histone Lysine Methyltransferase G9a: Hit Confirmation | shares compounds with JMJD2A Tudor | G9a H3K9 monomethylation, AlphaScreen, 2 h | Potency, µM, hits mostly inhibitors | actives 89% (n = 370) | AID 588344, 2011; note: potency is the fitted concentration of half-maximal effect; nearly all actives have a fitted effect of over 65% in size
RGS4 inh: qHTS for Inhibitors of Regulator of G Protein Signaling(RGS) 4: Hit Validation; shares compounds with JMJD2A Tudor; RGS4 GAP activity, Transcreener GDP fluorescence polarization; Potency, µM, usual class: inhibitors; actives 80% (n = 25)
* marks the source's active call; other numbers are inactive results; ? = inconclusive; / = no result given; [ ] = another dose, or the depositor's remark. Compounds with a hit are over-represented: about 11% of the library has one in this group of screens. Unless noted, calls come from the whole dose curve; as a rule, active = well fitted curve in the direction sought with a large enough effect; inconclusive = small, poorly fitted or top-dose-only effect, or another doubt; inactive = no such curve, though single readings can be large; an effect the other way counts as inactive or inconclusive.

SMILES	L3MBTL1 inh	PI5P4Ka inh	JMJD2A Tudor	HP1b binding inh	BAZ2B block	G9a inh-1	G9a inh-2	others
CCCCOc1ccc(-c2nc(/C=N/c3nccs3)c(O)o2)cc1	4.7%	3.7	1.3%	14.0%	3.5%	13.0%[59 µM]	/
CC1CC(C)CN(c2oc(-c3ccccc3F)nc2C#N)C1 (stereo unspecified)	/	17.6	-13.2%	-26.5%	-38.2%	?	/
CCOc1ccc(CNC(=O)c2cnc(SC)nc2C)cc1	/	/	-4.0%	20.8%	1.9%	-0.9%[59 µM]	/
COc1ccc(OC)c(NC(=O)CSc2ccc(-c3cccs3)nn2)c1	/	/	?	-14.6%	-18.9%	2.82µM*	10.2*
O=C(CS(=O)(=O)c1ccccc1)Nc1nnc(C(F)(F)F)s1	/	2.4	7.2%	24.3%	1.4%	?	/
COc1ccc(CCNC(=O)c2cnn(-c3ccc(F)cc3)c2C2CCN(C(=O)OC(C)(C)C)CC2)c(OC)c1	/	/	?	0.8%	-5.5%[57.1 µM]	-44.1%[59 µM]	/
CCN(CC)c1ccc(NC(=O)c2cc(OC)cc(OC)c2)c(C)c1	-5.6%	6.8	?	-33.7%	39.8µM*	2.51µM*	3.16*
CCN(CC)C(=O)C1CCN(Cc2cccc(OCc3ccccc3)c2)CC1	-8.4%	-1.0	50.1µM*	56.2µM*	35.5µM*	2.82µM*	28.3*
CN(C)c1ccc(CNC(=O)c2cnc3sc(N4CCCCCC4)nn3c2=O)cc1	/	/	-6.3%	-11.0%	-10.7%	-9.7%[59 µM]	/
COc1ccc([N+](=O)[O-])cc1NC(=O)CSc1nc(C)cc(C)n1	-2.6%	?	?	18.1%	-3.6%	2.51µM*	6.31*
O=C(c1cccnc1)N1CCN(Cc2ccc3c(c2)OCO3)CC1	/	-0.1	6.31µM*	?	50.1µM*	?	7.1*
O=C1OC2(CCCCC2)CC2=C1C1O[C@](CCCCN3C(=O)c4ccccc4C3=O)(Cc3ccccc31)O2	/	/	/	/	-28.0%[22.9 µM]	-0.2%[2.33 µM]	/
CN(C)c1ccc(NC(=O)Nc2cccc(Cl)c2)cc1	?	/	?	-31.0%	39.8µM*	1.12µM*	1.42*
COc1ccc(C(CC(=O)Nc2ccc(F)c(Cl)c2)N2Cc3ccccc3C2=O)cc1OC (stereo unspecified)	/	/	-19.3%	13.2%	-4.5%	-5.4%[59 µM]	/
c1ccc(-c2ccc3c(c2)NCCN3)cc1	/	1.4	44.7µM*	?	56.2µM*	?	0.564*
COc1cc(C2CC(=O)N(c3ccccc3)C3=C2C(=O)OC3)cc(OC)c1OC (stereo unspecified)	/	/	-3.7%	5.5%	-10.1%	-13.1%[59 µM]	/
COc1ccc(NC(=O)c2ccc(-c3ccc(C(C)=O)cc3)o2)cn1	8.4%	3.4	-27.4%	-19.3%	2.2%	1.58µM*	?
CC(C)C(=O)Nc1ccc(N2CCCC2)cc1	/	1.6	?	3.3%	-38.0%	?	1*
O=c1cnc2cnc(Nc3ccccc3)nc2n1CCc1ccccc1	/	/	/	/	/	3.6%[0.501 µM]	/
CCOc1cccc(CNc2ccc(O)cc2)c1OCc1ccccc1Cl	39.8µM*	-19.2	44.7µM*	?	?	4.47µM*	3.16*
COc1ccc(Cl)cc1NC(=O)CN(C)C(=O)c1cccc(S(=O)(=O)N2CCN(C)CC2)c1	7.9%	3.9	-12.0%	19.7%	/	/	/
